Experimental data as given in PubChem BioAssay.
Active and inactive are the calls of the source.

Key:
[1] = test system: Human papillomavirus type 1a protein E7 (residues 44-93); assay: small molecules binding HPV E7 44-93 – biochemical, small-molecule microarray, residues 44-93, 635 nm fluorescence, primary screen (AID 1108); settings: fluorescence 635 nm, higher = more signal;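 note: E7 fragment applied at 1 µg/mL in TBST for 1 h at 4 C; score combines spot fluorescence with its signal to noise ratio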
[2] = hepatitis C replication reporter changes, two-sided – Huh7 cells, luciferase reporter, HCV replication inhibitor project, primary screen (AID 1109); settings: Huh7 HCV replicon luciferase reporter, 48 h; higher = more signal;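 note: huh7 hepatoma cells harbouring a luciferase neomycin HCV replicon reporter; luciferase luminescence as measure of HCV replicon replication; test concentration not given here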
[3] = molecular target: Left-right determination factor 2 (Homo sapiens) (UniProt O00292); assay: small molecules binding LEFTY2 protein – biochemical, small-molecule microarray, 635 nm fluorescence scan, primary screen (AID 1110); settings: higher = more signal
Left-right determination factor 2 (Homo sapiens), sequence (O00292 whole entry, looked up): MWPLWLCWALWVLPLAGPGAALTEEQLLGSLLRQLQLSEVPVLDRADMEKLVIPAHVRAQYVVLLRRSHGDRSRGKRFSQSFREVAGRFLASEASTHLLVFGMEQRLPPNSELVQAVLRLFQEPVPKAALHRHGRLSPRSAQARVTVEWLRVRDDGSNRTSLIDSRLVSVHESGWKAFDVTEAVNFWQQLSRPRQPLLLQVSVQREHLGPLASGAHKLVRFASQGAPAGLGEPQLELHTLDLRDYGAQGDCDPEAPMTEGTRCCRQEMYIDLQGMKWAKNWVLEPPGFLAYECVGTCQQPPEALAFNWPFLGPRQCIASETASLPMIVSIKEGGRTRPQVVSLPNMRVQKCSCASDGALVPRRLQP

[4] = molecular target: Calmodulin-1 (Homo sapiens) (UniProt P0DP23); assay: small molecules binding calmodulin-1 with EGTA – biochemical, small-molecule microarray, Cy5-labelled CALM1, profiling panel (AID 1111); settings: Cy5-CALM1 binding fluorescence, higher = more signal;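 note: labelled calmodulin applied in Tris saline Tween buffer holding calcium plus EGTA and DTT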
[5] = molecular target: Calmodulin-1 (Homo sapiens) (UniProt P0DP23); assay: small molecules binding Ca-loaded calmodulin-1 – biochemical, small-molecule microarray, Cy5-labelled CALM1, plus calcium, artefact control for SMM control-protein annotation, profiling panel (AID 1112); settings: Cy5-CALM1 binding fluorescence, higher = more signal;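 note: score merges spot fluorescence with signal to noise from triplicate slides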
[6] = probe aWnt5a binding to arrayed compounds – biochemical, biotinylated probe, 635/667 nm fluorescence, primary screen (AID 1113); settings: small-molecule microarray, higher = more signal;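 note: score merges 667 nm fluorescence intensity with signal-to-noise per printed feature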
[7] = probe aShh binding to arrayed compounds – biochemical, biotinylated probe, 635/667 nm fluorescence, primary screen (AID 1114); settings: small-molecule microarray, higher = more signal;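 note: probe is biotin-labelled aShh protein from a stem cell growth factor screen; measures binding of labelled protein to compounds printed on the slide; score merges feature fluorescence at 667 nm with signal-to-noise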
[8] = probe aNog binding to arrayed compounds – biochemical, biotinylated probe, 635/667 nm fluorescence, primary screen (AID 1115); settings: small-molecule microarray, higher = more signal;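 note: probe is biotinylated aNog protein used at 0.15 µg/mL for 1 h at 4 C; z-score combines 667 nm fluorescence of each spot with its signal to noise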
[9] = molecular target: Torsin-1A-interacting protein 1 (Homo sapiens) (UniProt Q5JTV8); assay: compound microarray binding of lysate hLAP1 – cell lysate, small-molecule microarray, COS7 lysate, 635/667 nm fluorescence, primary screen (AID 1116); settings: 635 nm fluorescence, higher = more signal
Torsin-1A-interacting protein 1 (Homo sapiens), sequence (Q5JTV8 whole entry, looked up): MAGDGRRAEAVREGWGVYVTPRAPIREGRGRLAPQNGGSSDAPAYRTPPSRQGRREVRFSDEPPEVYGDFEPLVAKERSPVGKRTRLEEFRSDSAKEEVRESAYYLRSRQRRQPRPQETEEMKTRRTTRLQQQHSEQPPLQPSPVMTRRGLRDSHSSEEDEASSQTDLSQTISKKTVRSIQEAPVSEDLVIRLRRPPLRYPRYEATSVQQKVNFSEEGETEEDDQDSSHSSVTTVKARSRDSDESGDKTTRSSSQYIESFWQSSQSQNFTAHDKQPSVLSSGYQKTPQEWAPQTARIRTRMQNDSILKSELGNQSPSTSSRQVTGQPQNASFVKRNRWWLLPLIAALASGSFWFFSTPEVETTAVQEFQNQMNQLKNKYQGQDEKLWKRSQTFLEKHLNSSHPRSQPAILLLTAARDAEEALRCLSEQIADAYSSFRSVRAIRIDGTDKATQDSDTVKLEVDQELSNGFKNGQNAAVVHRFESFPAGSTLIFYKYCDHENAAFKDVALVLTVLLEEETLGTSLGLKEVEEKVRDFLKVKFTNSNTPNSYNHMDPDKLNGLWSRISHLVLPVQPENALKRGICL

[10] = molecular target: Alpha-bungarotoxin (Bungarus multicinctus) (UniProt P60615); assay: compounds binding labelled alpha-BTX control protein – biochemical, small-molecule microarray, Alexa647 label, 635/667 nm fluorescence, artefact control for SMM control protein annotation, profiling panel (AID 1117); settings: alpha-BTX-A647 binding fluorescence, higher = more signal
Alpha-bungarotoxin (Bungarus multicinctus), sequence (P60615 whole entry, looked up): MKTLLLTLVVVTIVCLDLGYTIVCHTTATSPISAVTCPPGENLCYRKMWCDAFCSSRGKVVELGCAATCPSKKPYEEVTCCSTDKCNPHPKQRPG

Albumin (Bos taurus) = Albumin (Bos taurus) (UniProt P02769); assay: compounds binding labelled BSA control protein – biochemical, small-molecule microarray, Alexa647 label, 635/667 nm fluorescence, artefact control for SMM control protein annotation, profiling panel (AID 1118); settings: BSA-A647 binding, fluorescence 635 nm, higher = more signal;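 note: score merges 667 nm emission intensity and signal-to-noise per printed compound spot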
Albumin (Bos taurus), sequence (P02769 whole entry, looked up): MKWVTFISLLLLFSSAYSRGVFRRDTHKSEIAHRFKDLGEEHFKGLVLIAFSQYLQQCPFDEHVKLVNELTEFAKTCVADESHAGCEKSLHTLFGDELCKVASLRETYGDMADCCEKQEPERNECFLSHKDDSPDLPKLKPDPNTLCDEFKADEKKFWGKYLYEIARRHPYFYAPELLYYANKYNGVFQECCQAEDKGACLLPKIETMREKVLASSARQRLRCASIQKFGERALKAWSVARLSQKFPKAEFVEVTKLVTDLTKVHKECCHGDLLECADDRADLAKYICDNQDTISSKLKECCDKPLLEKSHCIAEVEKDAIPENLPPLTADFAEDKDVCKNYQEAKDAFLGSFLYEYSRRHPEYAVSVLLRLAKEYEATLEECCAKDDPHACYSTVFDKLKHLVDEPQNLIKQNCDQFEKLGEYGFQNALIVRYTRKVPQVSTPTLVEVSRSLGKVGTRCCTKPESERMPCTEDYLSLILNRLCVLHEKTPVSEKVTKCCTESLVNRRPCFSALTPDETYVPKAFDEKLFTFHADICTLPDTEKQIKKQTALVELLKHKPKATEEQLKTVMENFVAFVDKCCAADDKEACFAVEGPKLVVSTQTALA

[11] = probe aXIP binding to arrayed compounds – biochemical, NeuroSMM set, 635/667 nm fluorescence, primary screen (AID 1119); settings: small-molecule microarray, higher = more signal, called active from +8 up or from −8 down;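 note: probe is the protein aXip251-270 applied at 1 µg/mL to compound-printed slides; binding of probe to printed compounds measured as 667 nm fluorescence plus signal to noise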
[12] = probe aNOTCH3 binding on compound microarray – biochemical, small-molecule microarray, 635/667 nm fluorescence, primary screen (AID 1120); settings: higher = more signal;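 note: probe is a biotin-tagged antibody raised against NOTCH3 rather than NOTCH3 protein; score merges spot fluorescence near 667 nm with spot signal to noise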
[13] = probe aNOTCH2 binding on compound microarray – biochemical, small-molecule microarray, 635/667 nm fluorescence, primary screen (AID 1121); settings: higher = more signal;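 note: score merges feature fluorescence read at 667 nm with its signal to noise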
[14] = molecular target: Carbonic anhydrase 2 (Homo sapiens) (UniProt P00918); assay: compounds binding carbonic anhydrase 2 – biochemical, small-molecule microarray, Alexa647-labelled CAII, profiling panel (AID 1122); settings: CAII-A647 binding fluorescence, higher = more signal
[15] = COS7 lysate on small-molecule microarray, probe aHis, 635 nm (AID 1123); settings: COS7 cell lysate, fluorescence, higher = more signal;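 note: z-score combines 667nm fluorescence intensity with signal-to-noise per printed compound spot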
[16] = probe aLAP1 signal on lysate-treated microarray – cell lysate, small-molecule microarray, COS7 lysate, primary screen (AID 1124); settings: probe aLAP1, fluorescence, higher = more signal;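 note: lysate comes from COS7 cells expressing LAP1 and is applied at 0.3 µg/mL; score merges spot fluorescence near 667 nm with signal-to-noise over triplicate slides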
Sam68 (KHDRBS1) = assay: compounds binding KHDRBS1 protein – biochemical, small-molecule microarray, 635 nm fluorescence, primary screen (AID 1125); settings: higher = more signal;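 note: score merges 667 nm channel intensity with signal to noise over triplicate slides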
[17] = test system: Chordin-like protein 2 (CHRDL2); assay: compounds binding chordin-like 2 – biochemical, small-molecule microarray, 635 nm fluorescence, primary screen (AID 1126); settings: fluorescence 635 nm, higher = more signal;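 note: printed compound slides probed with Chrdl2 protein at 4 µg/mL for 1 h at 4 C; score merges 667 nm emission intensity with signal to noise over three replicate slides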
[18] = molecular target: Concanavalin-A (Canavalia ensiformis) (UniProt P02866); assay: compounds binding concanavalin A lectin – biochemical, small-molecule microarray, Alexa647 label, 635 nm, artefact control for SMM control protein annotation, primary screen (AID 1127); settings: ConA-A647 binding fluorescence, higher = more signal;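 note: z combines 667 nm emission intensity with signal-to-noise across three replicate slides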
Concanavalin-A (Canavalia ensiformis), sequence (P02866 whole entry, looked up): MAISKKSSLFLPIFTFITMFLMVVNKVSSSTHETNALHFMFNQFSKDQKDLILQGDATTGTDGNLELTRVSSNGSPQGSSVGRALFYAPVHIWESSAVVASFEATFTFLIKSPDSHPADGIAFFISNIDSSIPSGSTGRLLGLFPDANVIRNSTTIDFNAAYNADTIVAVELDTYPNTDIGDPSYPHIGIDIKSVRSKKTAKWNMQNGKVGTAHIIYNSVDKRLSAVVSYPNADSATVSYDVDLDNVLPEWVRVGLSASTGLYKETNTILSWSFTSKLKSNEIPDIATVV

Row | Compound | composite z-score [1] | z-score [2] | composite z-score [3] | composite z-score [4] | composite z-score [5] | composite z-score [6] | composite z-score [7] | composite z-score [8] | composite z-score [9] | composite z-score [10] | composite z-score (Albumin (Bos taurus)) | composite Z-score [11] | composite z-score [12] | composite z-score [13] | composite z-score [14] | composite z-score [15] | composite z-score [16] | composite z-score (Sam68 (KHDRBS1)) | composite z-score [17] | composite z-score [18]
1 | Cc1ccc(F)cc1S(=O)(=O)N[C@@H]1CCN(Cc2ccc3[nH]ccc3c2)C1 | 0.935 | -4.03 | 0.292 | -0.46 | -0.754 | -0.12 | -0.0709 | -0.295 | 0.144 | 0.431 | -0.213 | 0.688 (inactive) | 0.128 | -0.176 | 0.713 | 0.95 | -0.126 | 0.605 | 0.651 | 0.463
2 | Cc1c(-c2ccc(-c3ccc(Cl)c(Cl)c3)o2)nc(-c2ccccc2)c2c1CO[Si]2(C(C)C)C(C)C | 0.296 | -0.403 | -0.487 | -0.179 | -0.0727 | -0.113 | 0.0326 | -0.103 | 0.125 | -0.0982 | 0.734 | -0.0877 (inactive) | -0.122 | -0.148 | 0.181 | 0.356 | -0.213 | 0.295 | -0.18 | 0.248
3 | CCCCN1CC=CC23O[C@@H]4C=CCOC(=O)[C@@H]4[C@H]2C(=O)N(CCO)[C@@H]3C1=O (stereo not given in full) | -0.718 | 0.407 | -2.32 | -0.483 | 0.856 | -0.119 | 0.0893 | 0.643 | -0.401 | -1.48 | -0.852 | -0.483 (inactive) | 0.177 | -0.185 | 0.85 | -0.291 | -0.217 | -0.779 | -1.68 | -1.09
4 | COCCCNC(=O)[C@@H]1c2ccccc2C(=O)N(Cc2cc(C(F)(F)F)cc(C(F)(F)F)c2)[C@H]1c1ccc(CO)cc1 | 0.0861 | -0.293 | -0.323 | 0.0808 | 0.232 | -0.105 | 0.0091 | 0.896 | 0.208 | -0.543 | -0.873 | -0.0722 (inactive) | 0.531 | 0.0282 | 0.685 | 1.68 | -0.182 | 0.299 | -0.716 | -1.06
5 | C=C(COC)/C(=C/C[C@H](OC(=O)c1ccncc1)c1ccc(OCCO)cc1)c1cc(C(=O)OC)ccc1OC | 1.42 | -1.66 | 0.431 | 0.579 | -0.467 | 0.0077 | 0.157 | 0.484 | 1.18 | 1.23 | 0.401 | 0.3 (inactive) | 0.325 | -0.123 | 0.357 | 1.39 | 0.84 | 1.26 | 0.249 | 0.952
6 | CCOC(=O)C1=CC[C@@H](c2ccc(F)cc2)N(S(=O)(=O)c2ccc(C)cc2)[C@H]1c1ccc([N+](=O)[O-])cc1 | 1.34 | -1.05 | -0.248 | 1.56 | -0.171 | 0.0323 | -0.138 | -0.158 | 0.341 | 0.937 | 0.854 | 0.348 (inactive) | 0.137 | -0.14 | 0.223 | 2 | -0.0775 | 1.2 | -0.493 | 1.09
7 | CCCC=C(CCC)[C@@H](NC(=O)c1ccccc1)c1ccc(C(=O)OC)cc1 | 0.882 | -1.32 | 0.898 | -0.271 | -0.52 | 0.732 | 0.318 | 1.71 | -0.171 | 0.303 | -0.122 | -0.222 (inactive) | 1.21 | -0.166 | 0.526 | 1.77 | 0.0914 | 0.823 | 0.308 | 0.711
8 | COc1ccc([Si](C)(C)[C@@H]2[C@@H](CC(=O)N(CCO)Cc3ccccc3)O[C@]3(C(=O)N(Cc4ccc(N5CCC5=O)cc4)c4ccccc43)[C@H]2C)cc1 | -0.382 | -4.13 | 1.14 | 0.086 | 0.734 | -0.176 | 0.0898 | -0.194 | 0.357 | 0.295 | 0.212 | -0.272 (inactive) | -0.178 | -0.218 | -0.23 | 0.711 | -0.161 | 0.0201 | 0.508 | 0.783
9 | CC[C@H](C)C(=O)O[C@H]1CC[C@]2(C)C3=C(CCC2C1(C)C)[C@]1(C)CC[C@H]([C@H](C)CCCC(C)C)[C@@]1(C)CC3 (stereo not given in full) | 0.758 | -0.492 | 0.405 | -0.367 | -0.468 | -0.0462 | -0.0769 | -0.31 | 0.14 | 0.332 | -0.0017 | -0.014 (inactive) | -0.0947 | -0.146 | -0.0247 | 0.627 | -0.329 | 0.329 | 0.367 | 0.515
10 | CCCC=C(CCC)[C@@H](NS(=O)(=O)c1ccc(Cl)cc1)c1ccccc1 | -0.201 | -0.777 | -1.34 | 0.451 | 0.781 | 0.954 | 0.508 | 1.07 | -1.24 | 0.64 | 0.046 | -0.0223 (inactive) | -0.056 | 0.194 | 0.281 | 0.829 | 1.28 | 0.127 | -0.845 | 0.205
11 | CC(C)C(=C=CC[C@@H](O)c1cccc(OCCO)c1)CCO | 0.217 | 0.13 | 0.0381 | -0.203 | -0.136 | -0.154 | -0.229 | -0.273 | 0.393 | -0.529 | 0.161 | -0.137 (inactive) | 0.0996 | -0.0519 | 0.705 | 0.502 | 0.0157 | 0.0316 | 0.55 | -0.114
